The source of these data is PubChem BioAssay (NCI).

Structures are written as SMILES. Values joined by “and” are separate entries in the source; they are usually repeats but may differ in a detail not shown here. Equal entries are not always repeated. Compounds without any hit were thinned out: in the full panel of roughly 83,000, 20% have a hit.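 Plates (96-well) were seeded with cells, treated with compound at one concentration, and incubated for 48 hours before percent growth was determined.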 A number with no mark means an inactive call. Active and inactive are the calls of the source. How the source made its calls: active means growth percent below 10; inactive means the rest.

Some test systems named below: RPMI-8226 leukemia; OVCAR-8 ovarian; OVCAR-4 ovarian; SK-OV-3 ovarian; IGROV1 ovarian; OVCAR-3 ovarian; HS 578T breast; NCI/ADR-RES ovarian; T-47D breast; BT-549 breast; SW-620 colon; MCF7 breast; HCT-116 colon; HCC-2998 colon; KM12 colon; MDA-MB-435 melanoma.
Common to all, as to assay: NCI-60 one-dose screen, 48 h (100 = growth as untreated, 0 = no growth, -100 = all killed)
The subject of another experiment is SR leukemia. To be noted: 10 µM unless noted.

In the case of `O=C(NCCCN1CCCCC1)c1ccc(-c2nc3ccc4[nH]ncc4c3c3c2CCCC3)cc1`, the growth with SR leukemia was -18.3% (active); in the experiment with RPMI-8226 leukemia (10 µM unless noted), 29.9%; in the experiment with OVCAR-8 ovarian (10 µM unless noted), 62%; in the experiment with OVCAR-4 ovarian (10 µM unless noted), 54.3%; with SK-OV-3 ovarian (10 µM unless noted), 24.9%; with IGROV1 ovarian (10 µM unless noted), 29.2%. The growth with OVCAR-3 ovarian (10 µM unless noted) is 67.5%; with HS 578T breast (10 µM unless noted), 14.4%; in the experiment on NCI/ADR-RES ovarian (10 µM unless noted), 85.2%; with T-47D breast (10 µM unless noted), 86.9%; in the experiment on BT-549 breast (10 µM unless noted) it was 31.4%; in the experiment on SW-620 colon (10 µM unless noted), 24.5%. The growth in the experiment on MCF7 breast (10 µM unless noted) is 31.8%; with HCT-116 colon (10 µM unless noted), 16.8%; in the experiment with HCC-2998 colon (10 µM unless noted), 76%; in the experiment on KM12 colon (10 µM unless noted), 20.6%.
For the compound `NNCCc1ccccc1`, the growth in the experiment with SR leukemia was 106% and 104%; in the experiment with RPMI-8226 leukemia (10 µM unless noted), 95.3% and 110%; in the experiment with OVCAR-8 ovarian (10 µM unless noted) it was 116% and 96.7%; with OVCAR-4 ovarian (10 µM unless noted), 101% and 96.9%; in the experiment on SK-OV-3 ovarian (10 µM unless noted) it was 108% and 94.9%; in the experiment with IGROV1 ovarian (10 µM unless noted) it was 97.2%. The growth with OVCAR-3 ovarian (10 µM unless noted) is 122% and 100%; in the experiment with HS 578T breast (10 µM unless noted), 116% and 94.1%; in the experiment on NCI/ADR-RES ovarian (10 µM unless noted) it was 104% and 91.4%; in the experiment with T-47D breast (10 µM unless noted), 106% and 95.2%; in the experiment on BT-549 breast (10 µM unless noted), 103% and 107%; with MDA-MB-435 melanoma (10 µM unless noted), 109% and 97.2%. For the same compound, the growth in the experiment on SW-620 colon (10 µM unless noted) was 106% and 94.6%; in the experiment on MCF7 breast (10 µM unless noted) it was 98.5% and 86.6%; with HCT-116 colon (10 µM unless noted), 103% and 93.5%; in the experiment on HCC-2998 colon (10 µM unless noted), 110% and 98.5%; with KM12 colon (10 µM unless noted), 111% and 99.5%.
Regarding `CC(=O)/C=C/c1ccc(N(CCO)Cc2ccc(C(C)(C)C)cc2)cc1`, the growth is 84.7% with RPMI-8226 leukemia (10 µM); -34.9% (active) in the experiment with RPMI-8226 leukemia (100 µM); 80.7% with OVCAR-8 ovarian (10 µM); -81.1% (active) in the experiment with OVCAR-8 ovarian (100 µM); 65.7% in the experiment on OVCAR-4 ovarian (10 µM); -89.2% (active) in the experiment with OVCAR-4 ovarian (100 µM). Moreover, the growth in the experiment with SK-OV-3 ovarian (10 µM) was 83.7%; in the experiment on SK-OV-3 ovarian (100 µM), -99% (active); in the experiment on IGROV1 ovarian (10 µM) it was 96.6%; in the experiment with IGROV1 ovarian (100 µM) it was -65.9% (active); in the experiment on OVCAR-3 ovarian (10 µM), 84.4%; with OVCAR-3 ovarian (100 µM), -95% (active). For the same compound, the growth in the experiment on HS 578T breast (10 µM) was 65%; in the experiment on HS 578T breast (100 µM) it was -52.9% (active); in the experiment on NCI/ADR-RES ovarian (10 µM), 67%; in the experiment on NCI/ADR-RES ovarian (100 µM), -88.3% (active); with BT-549 breast (10 µM), 79%; with BT-549 breast (100 µM), -88.9% (active). Also, the growth was 80.7% in the experiment on MDA-MB-435 melanoma (10 µM); -94.4% (active) in the experiment with MDA-MB-435 melanoma (100 µM); 83.9% in the experiment with SW-620 colon (10 µM); -91.8% (active) in the experiment on SW-620 colon (100 µM); 62.9% in the experiment with MCF7 breast (10 µM); -55.4% (active) with MCF7 breast (100 µM). The growth is 67.2% in the experiment on HCT-116 colon (10 µM); -98.1% (active) with HCT-116 colon (100 µM); 86.7% with HCC-2998 colon (10 µM); -89.2% (active) with HCC-2998 colon (100 µM); 81.2% with KM12 colon (10 µM); -78.2% (active) in the experiment on KM12 colon (100 µM).
On to `COc1ccc(C(=O)/C=C/c2ccc(OCc3ccc(Cl)cc3)cc2)cc1OC`, for which the growth was 88.5% with RPMI-8226 leukemia (10 µM); 55.8% in the experiment on RPMI-8226 leukemia (100 µM); 92% with OVCAR-8 ovarian (10 µM); -8.35% (active) in the experiment with OVCAR-8 ovarian (100 µM); 86% with OVCAR-4 ovarian (10 µM); -4.25% (active) with OVCAR-4 ovarian (100 µM). In addition, the growth with SK-OV-3 ovarian (10 µM) was 120%; in the experiment on SK-OV-3 ovarian (100 µM), 7.5% (active); with IGROV1 ovarian (10 µM) it was 105%; in the experiment with IGROV1 ovarian (100 µM), 4.98% (active); in the experiment on OVCAR-3 ovarian (10 µM), 104%; in the experiment with OVCAR-3 ovarian (100 µM), -45.2% (active). In addition, the growth was 93.5% in the experiment with HS 578T breast (10 µM); -1.6% (active) in the experiment with HS 578T breast (100 µM); 73.8% with T-47D breast (10 µM); 41.5% with T-47D breast (100 µM); 115% in the experiment with BT-549 breast (10 µM); 22% with BT-549 breast (100 µM). Moreover, the growth in the experiment with SW-620 colon (10 µM) is 103%; in the experiment on SW-620 colon (100 µM) it was 9.15% (active); in the experiment on MCF7 breast (10 µM) it was 84.2%; with MCF7 breast (100 µM) it was 9.31% (active); with HCT-116 colon (10 µM), 90.2%; in the experiment on HCT-116 colon (100 µM), -25.8% (active). Also, the growth is 101% in the experiment with HCC-2998 colon (10 µM), 44% in the experiment on HCC-2998 colon (100 µM), 90.7% in the experiment with KM12 colon (10 µM) and 21.4% with KM12 colon (100 µM).
